Measured values reported in PubChem BioAssay (NCI).
About 79,000 compounds went through this panel and 15% of them were active in at least one assay; those are over-represented in the sample as a whole. A number with no mark means an inactive call. Activity calls are given as the source filed them. No stated cut-off is given here; in the data, active means growth inhibition above about 70%; inactive means the rest.

Tests used:
[1] = NCI Yeast Anticancer Drug Screen. Data for the rad50 strain (AID 155);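 further: 0% = growth of vehicle-only cultures of the same strain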; details: S. cerevisiae rad50 strain growth inhibition, stronger effect = higher value
Summary of the method: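 Compounds were tested on a yeast strain with an engineered DNA damage repair alteration; the reported value is growth inhibition normalised to vehicle treatment.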

[2] = NCI Yeast Anticancer Drug Screen. Data for the mec2-1 strain (AID 157); details: S. cerevisiae mec2-1 strain, stronger effect = higher value
Summary of the method: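 Strain: mec2-1 (DNA repair/cell cycle alteration). Compound exposure, then growth measured; inhibition expressed relative to vehicle.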

[3] = NCI Yeast Anticancer Drug Screen. Data for the sgs1 mgt1 strain (AID 161);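 further: 0% = growth of cultures given vehicle only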; details: S. cerevisiae sgs1 mgt1 strain, stronger effect = higher value
Summary of the method: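 Genetically altered yeast, compound exposure, growth inhibition relative to vehicle.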

[4] = NCI Yeast Anticancer Drug Screen. Data for the cln2 rad14 strain (AID 165);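 further: 0% = growth equal to vehicle treated cultures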; details: S. cerevisiae cln2 rad14 strain, stronger effect = higher value
Summary of the method: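 Compounds are applied to the cln2 rad14 yeast strain, and growth is then compared with that of vehicle-treated cultures to give inhibition.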

[5] = NCI Yeast Anticancer Drug Screen. Data for the bub3 strain (AID 167); details: S. cerevisiae bub3 mutant strain, stronger effect = higher value
Summary of the method: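 Growth of a checkpoint-deficient yeast mutant is measured after compound exposure. Values represent inhibition relative to vehicle.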

[6] = NCI Yeast Anticancer Drug Screen. Data for the mlh1 rad18 strain (AID 175); details: S. cerevisiae mlh1 rad18 strain growth inhibition, stronger effect = higher value
Summary of the method: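 Read-out is yeast growth inhibition, calculated against vehicle-only controls. The compound was applied to a strain engineered with DNA damage repair alterations.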

[7] = at 5.0 µM (retest, dose inferred, filed as 0.5)
[8] = at 50.0 µM (retest, dose inferred, filed as 5.0)

Compound | growth inhibition [1, 7] [%] | growth inhibition [1, 8] | growth inhibition ([1]; at 50.0 µM) | growth inhibition [2, 7] | growth inhibition [2, 8] | growth inhibition ([2]; at 50.0 µM) | growth inhibition [3, 7] | growth inhibition [3, 8] | growth inhibition ([3]; at 50.0 µM) | growth inhibition [4, 7] [%] | growth inhibition [4, 8] | growth inhibition ([4]; at 50.0 µM) | growth inhibition [5, 7] | growth inhibition [5, 8] | growth inhibition ([5]; at 50.0 µM) | growth inhibition [6, 7] | growth inhibition [6, 8] | growth inhibition ([6]; at 50.0 µM)
O=C(C(Cl)Cl)N(O)c1ccccc1OCc1ccccc1 | 10 | 52% | 72.2% (active) | 9% | 73% (active) | 41.9% | 8% | 94% (active) | 90% (active) | 6 | 27% | 34.4% | 2% | 67% | 62.4% | 56% | 95% (active) | 89% (active)
N=C(N)Cc1ccc(NC(=O)c2ccc(C(=O)Nc3ccc(CC(=N)N)cc3)cc2)cc1 | 3 | -8% | 21.4% | 2% | 14% | 34.2% | -11% | -21% | 78.4% (active) | -7 | -16% | 14.7% | -3% | -11% | 56.3% | 2% | -49% | 27.9%
COC1/C=C\C=C(/C)C(=O)Nc2cc3nc4cc(Br)ccc4oc-3c(c2=O)CC(C)CC(OC)C(O)C(C)/C=C(\C)C1OC(N)=O (stereo not given) | 54 | 95% (active) | 90.2% (active) | 81% (active) | 96% (active) | 92% (active) | 46% | 94% (active) | 89.9% (active) | 50 | 96% (active) | 83.2% (active) | 79% (active) | 96% (active) | 91.8% (active) | 81% (active) | 95% (active) | 89.4% (active)
O=C1C=CC(=O)N1C12CC3CC(CC(C3)C1)C2 | 41 | 99% (active) | 90.8% (active) | 62% | 99% (active) | 93.4% (active) | 73% (active) | 99% (active) | 90.9% (active) | 13 | 99% (active) | 91.5% (active) | 72% (active) | 99% (active) | 91.8% (active) | 76% (active) | 99% (active) | 90.7% (active)
Cc1cc(NS(=O)(=O)c2ccc(NCc3c4ccccc4nc4cc(Cl)ccc34)cc2)no1 | 26 | 97% (active) | 98.2% (active) | 22% | 99% (active) | 98.5% (active) | 27% | 99% (active) | 98.5% (active) | 6 | 97% (active) | 97.3% (active) | 25% | 99% (active) | 96.2% (active) | 9% | 97% (active) | 98.2% (active)
